# Bioassay records: PubChem, several laboratories
# AHR activator = activators of human aryl hydrocarbon receptor | activation, % at 5 µM | 2.5% of 320,000 active | AHR-responsive luciferase reporter cells, luminescence; in the data active = activation above about 47%;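 note: 0% = vehicle wells and 100% = reference agonist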
# Target sequence (P35869 whole entry, looked up): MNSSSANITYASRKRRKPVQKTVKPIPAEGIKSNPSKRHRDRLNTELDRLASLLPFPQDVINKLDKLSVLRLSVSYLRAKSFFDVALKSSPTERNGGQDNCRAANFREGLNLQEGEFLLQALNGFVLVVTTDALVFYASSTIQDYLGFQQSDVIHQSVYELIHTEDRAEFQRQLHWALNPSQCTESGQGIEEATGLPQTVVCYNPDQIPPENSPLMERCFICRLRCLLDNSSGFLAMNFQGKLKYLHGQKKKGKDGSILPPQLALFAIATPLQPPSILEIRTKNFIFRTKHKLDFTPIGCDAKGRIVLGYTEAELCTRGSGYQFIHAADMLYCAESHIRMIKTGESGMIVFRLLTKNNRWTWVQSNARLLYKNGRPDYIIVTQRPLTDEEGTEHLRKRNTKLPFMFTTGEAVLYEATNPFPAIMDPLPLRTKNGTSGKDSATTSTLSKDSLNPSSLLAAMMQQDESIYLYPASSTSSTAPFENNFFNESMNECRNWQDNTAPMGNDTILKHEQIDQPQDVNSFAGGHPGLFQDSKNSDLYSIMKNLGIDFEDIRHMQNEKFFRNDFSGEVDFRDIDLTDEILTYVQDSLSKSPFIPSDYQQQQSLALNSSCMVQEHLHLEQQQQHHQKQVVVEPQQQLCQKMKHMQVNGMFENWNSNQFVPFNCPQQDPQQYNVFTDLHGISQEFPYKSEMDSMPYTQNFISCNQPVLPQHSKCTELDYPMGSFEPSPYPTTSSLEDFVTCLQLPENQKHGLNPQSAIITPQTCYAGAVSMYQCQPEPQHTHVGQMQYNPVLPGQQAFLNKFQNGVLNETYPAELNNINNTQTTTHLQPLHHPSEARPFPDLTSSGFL
# Wnt bcat act = activates Wnt/beta-catenin signaling in a reporter cell assay; activation, % at 9.35 µM; AID 743398; activator, plate reader; 1.2% of 300,000 active; in the data active = activation above about 30%, passing the limit was not always enough; inconclusive = no clear call, values can overlap the other calls;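 note: 0% = neutral control wells and 100% = positive control wells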
# MITF act = activators of MITF-driven TRPM1 promoter activity in SK-MEL-5 cells | AID 588334 | activation, % at 12.5 µM | 0.75% of 300,000 active | SK-MEL-5 TRPM1-promoter luciferase, 24 h; % of positive control, neutral wells = 0;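 active = mean activation of at least 80% with every replicate also reaching 80%; inconclusive = mean reaches 80% but some replicate falls short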;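 note: 0% = neutral control wells and 100% = parthenolide positive control wells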
# GAA850 FXN act = increases GAA850 frataxin promoter reporter activity | HEK293 lucGAA850 FXN promoter luciferase reporter, 24 h; percent of 10 µM SAHA response | activation, % at 6 µM | 0.56% of 360,000 active;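 active = activation above the average of all compounds screened plus 3 SD, cutoff fixed separately per campaign, cut at about 7.5% in these data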;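 note: 0% = DMSO wells and 100% = 10 µM SAHA wells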
# esBAF inh = SWI/SNF esBAF complex inhibition | mouse ES cells, Bmi1-luciferase knock-in reporter, 24 h; 100% = twice the neutral-well signal | reporter increase, % at 12.5 µM | 2% of 350,000 active | AID 602393; in the data active = activation above about 40%; inconclusive = no clear call, values can overlap the other calls;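 note: 0% = median of the plate's neutral control wells and 100% = double that signal; a rise in the Bmi1 reporter signal indicates esBAF inhibition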
# Starred values were filed as active, the others as inactive; ? = inconclusive; · = not tested or not shown. The list is not random: actives were taken first. Their share in the collection is about 4.2%.
SMILES,AHR activator,Wnt bcat act,MITF act,GAA850 FXN act,esBAF inh
Cc1ccc(-c2noc(C3CCCN(C(=O)c4ccccc4Br)C3)n2)cc1 (stereo not given),-2,3,10,2,51*
C=CCC1(CC=C)CCCN1C(=O)C1CCC(=O)N(CCc2ccccc2)C1 (stereo not given),6,29,103*,1,9
CCNC(=S)Nc1cccc(S(=O)(=O)Nc2ccccc2OC)c1,4,33*,7,-3,-7
CC1CCc2c(sc(NC(=O)COC(=O)C3CCCO3)c2C#N)C1 (stereo not given),7,2,20,2,·
COc1ccccc1/C=C1\SC(=S)N(CCC(=O)NNC(=O)c2ccccc2O)C1=O,56*,·,-24,1,-10
N/C(=N\OC(=O)COc1ccc2ccccc2c1)c1ccccn1,-5,36*,56,5,103*
COc1cc(NC(=O)c2cccc(Cl)c2)c(OC)cc1NC(=O)CN1CCOCC1,63*,·,14,-2,21
Cc1noc(C)c1NC(=O)Nc1ccc2c(c1)C(=O)N([C@H](C)CO)C[C@@H](C)[C@H](CN(C)CC1CC1)OCCCC[C@@H](C)O2,·,·,·,·,-2
O=C(C[C@@H]1CC[C@H]2[C@@H](COC[C@@H](O)CN2Cc2cccc(C(F)(F)F)c2)O1)NCCc1ccncc1,·,·,·,·,7
Cc1cc(OCc2cc(C(=O)N(C)CC3CCOCC3)no2)cc(C)c1Cl,1,-4,47,3,50*
CC(=O)Nc1ccc2nc(NC(=O)c3ccc([N+](=O)[O-])s3)sc2c1,-3,·,·,·,·
CCOC(=O)N/N=C/c1ccccc1OCc1ccc(Cl)cc1,6,·,33,5,·
C[C@@H]1CCCCO[C@@H](CN(C)S(=O)(=O)c2cccs2)[C@@H](C)CN([C@H](C)CO)C(=O)c2cc(NC(=O)Nc3ccccc3)ccc2O1,·,·,·,·,-2
CCOC(=O)c1c(C=O)c2sc(C)cc2n1C,2,44*,24,4,6
COc1ccc(S(=O)(=O)Nc2ccc3c(c2)C(=O)N([C@H](C)CO)C[C@H](C)[C@H](CN(C)C(=O)c2ccccc2)OCCCC[C@@H](C)O3)cc1,·,·,·,·,6
CCC1CCCCN1C(=O)c1cc(-c2ccc(Cl)c(Cl)c2)on1 (stereo not given),-2,·,42,3,24
CC(C)Sc1nc2sc(-c3ccccc3)cc2c(=O)n1N,2,·,11,1,0
Cc1ccc(Oc2ccc(/C=N/O)cn2)cc1,10,5,·,-1,48*
Cc1ccc(S/C=C\C(=O)c2ccccc2)cc1,-2,56*,-4,-2,·
C[C@@H]1CN([C@H](C)CO)C(=O)c2cc(C3=CCCC3)cnc2O[C@@H]1CN(C)C(=O)c1ccc(F)cc1,·,·,·,·,20
CCOC(=O)Cc1c(C)c2c(C)nn(-c3ccccc3)c2oc1=O,1,·,·,2,5
C[C@@H]1CN([C@@H](C)CO)C(=O)Cc2cc(NS(C)(=O)=O)ccc2O[C@@H]1CN(C)C(=O)Nc1ccc(F)cc1,·,·,·,·,0
CCCC(=O)Nc1ccc2c(c1)C(=O)N(C)[C@H]1CC[C@H](CC(=O)NCc3ccccc3F)O[C@H]1CO2,·,·,·,·,1
CC(=O)N1[C@@H](CO)[C@H](c2ccccc2)[C@@H]1CN(C(=O)NC(C)C)C1CCCC1,·,·,·,·,1
C[C@@H]1CN([C@H](C)CO)C(=O)c2cc(NC(=O)Cn3cnnn3)ccc2O[C@@H]1CN(C)C(=O)Nc1ccc(C(F)(F)F)cc1,·,·,·,·,-5
SMILES,AHR activator,Wnt bcat act,MITF act,GAA850 FXN act,esBAF inh
O=C1NC(=O)/C(=C\c2cn(Cc3ccccc3F)c3ccccc23)N1,39,-1,-11,2,-4
Cc1ccc(C(=O)CSc2nnc3n2CCCCC3)s1,3,22,46,5,65*
NCCCn1c(C(=O)c2ccc(Cl)cc2)c2ccc([N+](=O)[O-])cc2[n+]1[O-],41,8,-24,-2,-7
O=C(Nc1ccc2c3c(cccc13)CC2)c1ccc(Br)o1,1,·,74,2,79*
CCOC(=O)C1CCN(Cc2nc3ccc([N+](=O)[O-])cc3c(=O)n2-c2ccc(OC)cc2OC)CC1,15,13,-1,0,48*
Cc1ccc(NC(=S)N/N=C2\CC(C)(C)Oc3ccc(O)cc32)cc1,70*,-7,-3,-1,5
C[C@H]1CN([C@@H](C)CO)C(=O)c2cccc(NS(=O)(=O)c3cccs3)c2O[C@H]1CN(C)S(=O)(=O)c1ccc(F)cc1,·,·,·,·,0
CCc1cc2c(=O)c(-c3ccc4c(c3)OCCO4)coc2cc1OC(=O)c1ccco1,-2,67*,·,0,-6
O=C(Nc1cccc(O)c1)c1c(O)c2ccccc2[nH]c1=O,30,19,·,3,-4
COc1ccc(OC)c(NC(=O)NCCc2cccc(Cl)c2)c1,11,60*,-4,-1,·
CCCC(=O)NC(=S)Nc1sc2c(c1C(N)=O)CCC2,21,26,2,4,·
CC1Cc2ccccc2N1C(=O)c1ccc(Br)o1 (stereo not given),16,20,·,4,92*
Cc1ccccc1NC(=O)c1cc2ccccn2n1,14,59*,62,4,·
COc1ccccc1NC(=O)c1oc2ccc(C)cc2c1C,60*,5,·,2,48*
COc1ccc(-n2c(Cc3cccn3C)nnc2SCC(=O)NCc2ccco2)cc1,66*,-1,-4,0,-6
c1ccc2c(c1)OCCOCCOc1ccccc1OCCOCCO2,64*,-1,-11,0,·
Fc1ccccc1NC(=S)N/N=C/c1ccccc1Br,124*,·,·,6,60*
Cc1cccc(C(=O)O/N=C(\N)c2ccc(Cl)cc2)c1,55*,44*,27,4,·
Nc1nc(NCCCN2CCOCC2)nc(Nc2ccc(Cl)cc2)c1[N+](=O)[O-],74*,-2,·,0,·
O=C(Nc1ccc(NC(=O)c2cccs2)c(Cl)c1)c1ccco1,64*,-1,-1,-1,·
CC(C)C(=O)Nc1ccc2c(c1)C(=O)N(C)[C@@H]1CC[C@@H](CC(=O)NCc3cccc(F)c3)O[C@@H]1CO2,·,·,·,·,-4
Clc1ccc2nc(SCc3nnc(-c4ccccc4)o3)[nH]c2c1,6,·,-2,-2,5
COc1ccc(/C=C\c2nc(=O)c3ccccc3o2)cc1,·,5,2,4,-1
Cc1nnsc1C(=O)Nc1cc(Cl)ccc1Cl,-2,42*,·,-1,7
C[C@H]1CN([C@@H](C)CO)C(=O)c2cccc(NC(=O)C3CCCCC3)c2O[C@H]1CN(C)CC1CCCCC1,·,·,·,·,0
SMILES,AHR activator,Wnt bcat act,MITF act,GAA850 FXN act,esBAF inh
COc1ccc(-c2nn(-c3ccccc3)cc2C(=O)O)cc1,1,-2,4,2,6
CCOc1ccc(Nc2cc(C)c3ccccc3n2)cc1,-2,13,?,5,46*
CCC(=O)N[C@H]1C=C[C@H](CC(=O)NCCN2CCCCC2)O[C@H]1CO,·,·,·,·,7
COc1cc(F)ccc1-c1cc(C(=O)Nc2ccc(C)c(NS(C)(=O)=O)c2)[nH]n1,·,-2,·,-1,8
Cc1nc(NC(=O)c2ccc(Cl)cc2)sc1Cc1ccc2c(c1)OCO2,-6,2,-1,-3,6
CCCNC(=O)N1C[C@H](C)[C@@H](OC)CN(C)C(=O)c2cc(NS(C)(=O)=O)ccc2OC[C@@H]1C,·,·,·,·,-2
